Source: PubChem (The Scripps Research Institute Molecular Screening Center)
Only some compounds are listed: those with a hit (about 4.2% of all), similar ones and a draw of the others.
DAX1 StAR inh = inhibitors of DAX1 repression of SF-1 activated StAR promoter | HEK293T StAR-luciferase reporter, SF-1/DAX-1 repression relief | inhibition, % at 6.8 µM | 1.1% of 370,000 active | AID 652010;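 active = inhibition above the mean over all tested compounds plus 3 SD, cut at about 3.6% in these data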;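 note: 0% = DAX-1 cells with DMSO and 100% = cells lacking DAX-1 with DMSO; higher inhibition means more luminescence from relief of DAX-1 repression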
SMARCA2 activ = increases SMARCA2 function in MMTV reporter cells | MG213 cells, MMTV-luciferase reporter, dexamethasone, overnight | activation, % at 9.1 µM | 1% of 370,000 active; in the data active = activation above about 7.8%;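 note: 0% = vehicle wells and 100% = reference activator wells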
hcDAF-12 act = activates DAF-12 receptor from parasite H. contortus; HEK293 hcDAF-12 lit1-tk-luc reporter, luminescence; 0% DMSO, 100% Δ7-dafachronic acid; activation, % at 6.8 µM; 1.4% of 370,000 active; AID 652067;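 active = activation above the mean of all tested compounds plus 3 SD, cut at about 5.5% in these data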;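 note: 100% = response to 3 µM Δ7-dafachronic acid high control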
hgDAF-12 ag = activates the H. glycines DAF-12 receptor ligand-binding domain; AID 687014; 1.8% of 370,000 active; HEK293 GAL4-hgDAF12 UAS-luciferase reporter, agonist luminescence; normalized to butyrate control; activation, % at 6.8 µM;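 active = activation above a cutoff set at the mean of all screened compounds plus 3 SD, cut at about 10% in these data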;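 note: 0% = DMSO wells and 100% = sodium butyrate wells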
ssDAF12 agonist = S. stercoralis DAF-12 activation, primary screen; HEK293 ssDAF-12/GRIP1 lit1-tk-luc reporter, luminescence; % of 3 µM dafachronic acid response; 1% of 370,000 active; activation, % at 6.8 µM; AID 652126;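 active = activation above the mean over all tested compounds plus 3 SD, cut at about 0.9% in these data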;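 note: 0% = DMSO-only wells and 100% = 3 µM delta7-dafachronic acid wells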
DAX1 inh confirm = confirmation of human DAX1 (NR0B1) inhibitors. shares compounds with DAX1 StAR inh. HEK293T StAR-promoter luciferase reporter, SF-1/DAX-1 repression. inhibition, % at 6.8 µM. 87% of 2,400 active. AID 652134;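 active = inhibition above the average of every tested compound plus 3 SD, cut at about 3.8% in these data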;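 note: 0% = DAX-1 cells with DMSO and 100% = no DAX-1 control cells with DMSO; active compounds raise luminescence by relieving repression of the StAR reporter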
SF1 AF2mut Luc = counter-screen for DAX1 inhibitors: nonselective inhibitors with SF-1 AF2 mutant | shares compounds with DAX1 StAR inh | HEK293 StAR-luciferase, luminescence | inhibition, % at 6.8 µM | 78% of 2,400 active | AID 652136;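 active = inhibition above the mean of all tested compounds plus 3 SD, cut at about 3% in these data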;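 note: 0% = DAX-1 transfected cells with DMSO and 100% = cells without DAX-1 with DMSO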
SMARCA2 act conf = SMARCA2 activation, confirmation screen | activation, % at 9.1 µM | shares compounds with SMARCA2 activ | 30% of 3,500 active | MG213 cells, MMTV-luciferase with dexamethasone, luminescence, overnight; MG213 cells expressing E1A, Rb sequestered; DMSO wells 0%, reference activator 100%;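 active = activation above its plate's cutoff, the mean activation of tested wells plus 3 SD, cut at about 7.9% in these data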
GAL4-VP16 Luc = activates GAL4-VP16 luciferase, flagging SMARCA2 activator hits | shares compounds with SMARCA2 activ | HEK293 GAL4-VP16 pG5luc reporter, luciferase luminescence; scaled: DMSO wells 0%, SAHA wells 100% | activation, % at 9.1 µM | 41% of 3,500 active;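 active = activation above the solvent-only control well mean plus 3 SD, averaged across control plates, cut at about 5.2% in these data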
LXR ag = activates human LXR-beta, counter-screen for hcDAF-12 agonists | 3,400 tested, under 10 active | HEK293 Gal4-LXR tk-luc reporter, luminescence, 24 h; normalized: DMSO 0%, positive control 100% | AID 743027 | activation, % at 6.8 µM | shares compounds with hcDAF-12 act;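 active = mean percent activation of the reporter above a cutoff set as the average over tested compounds plus their standard deviation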
Target sequence (P55055 whole entry, looked up, the tested form may be a part): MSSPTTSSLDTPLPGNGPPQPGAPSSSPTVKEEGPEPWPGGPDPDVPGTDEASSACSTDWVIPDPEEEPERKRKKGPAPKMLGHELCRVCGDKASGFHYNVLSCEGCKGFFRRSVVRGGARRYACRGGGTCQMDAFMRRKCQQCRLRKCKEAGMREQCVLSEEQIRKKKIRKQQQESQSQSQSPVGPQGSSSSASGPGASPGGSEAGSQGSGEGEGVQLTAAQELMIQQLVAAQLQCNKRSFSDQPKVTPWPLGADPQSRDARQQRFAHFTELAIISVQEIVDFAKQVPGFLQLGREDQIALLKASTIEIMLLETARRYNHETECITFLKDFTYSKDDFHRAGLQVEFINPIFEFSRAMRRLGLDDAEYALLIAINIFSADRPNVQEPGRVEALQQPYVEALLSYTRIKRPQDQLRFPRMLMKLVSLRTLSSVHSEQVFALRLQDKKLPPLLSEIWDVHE
hcDAF12 conf = hcDAF-12 agonism, confirmation assay | 61% of 3,400 active | shares compounds with hcDAF-12 act | activation, % at 6.8 µM | HEK293 hcDAF-12 lit1-tk-luc reporter, luminescence; % of Δ7-dafachronic acid response;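 active = mean activation across triplicate tests above the threshold derived from the earlier primary screen, cut at about 5.5% in these data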;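 note: 0% = DMSO only wells and 100% = 3 µM Δ7-dafachronic acid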
hgDAF12 ag = hgDAF-12 agonism, confirmation assay | activation, % at 6.8 µM | shares compounds with hgDAF-12 ag | AID 743050 | HEK293 GAL4-hgDAF12 luciferase reporter, agonist mode; percent of butyrate response | 80% of 3,300 active;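 active = mean activation over triplicate wells above the hit cutoff derived from the earlier primary screen, cut at about 11% in these data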;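 note: 0% = DMSO low control and 100% = 2 mM sodium butyrate high control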
LXR ag 2 = LXR-beta agonism as DAF-12 counter-screen | shares compounds with hgDAF-12 ag | HEK293 Gal4-LXR luciferase reporter, 24 h | activation, % at 6.8 µM | 3,300 tested, under 10 active;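 active = mean activation of the triplicate above a set limit carried over from the primary screen, none filed active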
Numbers without * were called inactive; nt = no result shown.

SMILES | DAX1 StAR inh | SMARCA2 activ | hcDAF-12 act | hgDAF-12 ag | ssDAF12 agonist | DAX1 inh confirm | SF1 AF2mut Luc | LXR ag | hcDAF12 conf | others
c1ccc2c(c1)CC/C2=N/Nc1nc2ccccc2[nH]1 | 7.3* | 6 | 5 | 14* | 0 | 11* | 11* | nt | nt | hgDAF12 ag=10;LXR ag 2=1
Fc1ccc(/C=N/NC2=Nc3cccc4cccc2c34)cc1 | 5.2* | 4 | 15* | 22* | 2.2* | 10* | 8.4* | 1 | 11*
O=C(Nc1ncccc1O)c1ccc(OCC2CCCO2)cc1 (stereo unspecified) | 18* | 3 | 5 | 28* | 0 | 14* | 5.7* | nt | nt | hgDAF12 ag=27*;LXR ag 2=1
O=C(c1cc(-c2ccc(Cl)c(Cl)c2)on1)N1CCCCC1 | 1 | 5 | 2 | 7 | 0 | nt | nt | nt | nt
COc1ccc(C2=NN3C(C2)c2ccccc2OC32C(=O)N(C)c3ccccc32)cc1 (stereo unspecified) | 6.6* | 5 | 12* | 17* | 2.4* | 4.0* | 4.8* | 0 | 2 | hgDAF12 ag=22*;LXR ag 2=1
CCOc1ccc2oc(C(=O)Nc3nccs3)c(C)c2c1 | 7.2* | 2 | 5.9* | 14* | 0 | 15* | 7.5* | nt | nt | hgDAF12 ag=21*;LXR ag 2=1
Nc1ccc2c(c1)C(=O)c1ccccc1C2=O | 10* | 12* | 7.3* | 17* | 1 | 7.2* | 5.0* | 0 | 2 | SMARCA2 act conf=9.1*;GAL4-VP16 Luc=9.0*;hgDAF12 ag=18*;LXR ag 2=1
COc1cc(C(=O)N/N=c2/sc3ccccc3n2C)cc(OC)c1OC | 0 | 1 | -1 | -1 | -2 | nt | nt | nt | nt
Cc1ccc(OCc2nc3ccccc3n2C(C)C(=O)Nc2c(C)cccc2C)cc1 (stereo unspecified) | 1 | 1 | 0 | 0 | -1 | nt | nt | nt | nt
O=C(C1CCCN1S(=O)(=O)c1ccccc1[N+](=O)[O-])N1CCc2ccccc2C1 (stereo unspecified) | 0 | -2 | 0 | 1 | -1 | nt | nt | nt | nt
O=C(CSc1nc2ccccc2nc1N1CCCC1)N1CCN(C(c2ccccc2)c2ccccc2)CC1 | -1 | -7 | 0 | 1 | -1 | nt | nt | nt | nt
CC1CCC(NC(=O)c2nn(C)c(=O)c3ccccc23)CC1 (stereo unspecified) | -1 | -3 | -2 | -3 | -1 | nt | nt | nt | nt
CCOC(=O)[C@]12CCCC=C1N(Cc1ccc3c(c1)OCO3)C(=O)[C@H](CC(=O)N1CCOCC1)C2 | -1 | -5 | -2 | 2 | -1 | nt | nt | nt | nt
CCCc1ccc(OCc2ccc(C(=O)N/N=C/c3cccnc3)o2)cc1 | 5.9* | 11* | 4 | 14* | -1 | 6.9* | 4.3* | nt | nt | SMARCA2 act conf=6;GAL4-VP16 Luc=18*;hgDAF12 ag=17*;LXR ag 2=1
O=C1/C(=C\c2ccncc2)CCc2ccccc21 | 0 | 1 | 0 | 3 | -1 | nt | nt | nt | nt
Cc1ccc(/C=N/Nc2ccc3ccccc3n2)o1 | 11* | 5 | 8.8* | 22* | 1.1* | 5.8* | 1 | 2 | 10* | hgDAF12 ag=11*;LXR ag 2=1
COC(=O)[C@@H]1N=C(c2ccc(OC)cc2)O[C@]12C(=O)N(Cc1cn(Cc3ccccc3)nn1)c1cccc(Cl)c12 | -1 | -4 | -3 | 2 | -1 | nt | nt | nt | nt
O=C1C(=Cc2ccccc2Cl)CCc2ccccc21 | 6.5* | 0 | 10* | 23* | 1 | 6.7* | 3 | 2 | 5.9* | hgDAF12 ag=16*;LXR ag 2=1
N#Cc1ccsc1NC(=O)COC(=O)c1ccc(NC(N)=O)cc1 | 6.0* | 4 | 8.0* | 17* | 0 | 9.7* | 7.1* | 1 | 5.6* | hgDAF12 ag=16*;LXR ag 2=1
CCOCC(=O)Nc1ccc(Br)c(C)c1 | -1 | 1 | 1 | 7 | 1 | nt | nt | nt | nt
C[C@H]1Cn2cnc(C(=O)N3CCN(C(=O)OC(C)(C)C)CC3)c2C(=O)N1 | 1 | -4 | -1 | -2 | -1 | nt | nt | nt | nt
O=Nc1c2cc3ccccc3[nH]c-2c2ccccc12 | 7.7* | 4 | 10* | 23* | 1.1* | 9.8* | 8.4* | 2 | 12* | hgDAF12 ag=23*;LXR ag 2=1
O=C1CSc2ccc(C(=O)N3CCCC(C(=O)N4CCCCC4)C3)cc2N1 (stereo unspecified) | -1 | -2 | 0 | 4 | 0 | nt | nt | nt | nt
COc1ccc(CNC(=O)CCCn2c(=O)c3cccn3c3cccnc32)cc1 | -1 | -5 | -2 | -2 | -1 | nt | nt | nt | nt
COc1cc([N+](=O)[O-])ccc1NC(=S)NNC(=O)c1ccc2c(c1)OCO2 | 0 | 0 | 1 | 2 | -1 | nt | nt | nt | nt
SMILES | DAX1 StAR inh | SMARCA2 activ | hcDAF-12 act | hgDAF-12 ag | ssDAF12 agonist | DAX1 inh confirm | SF1 AF2mut Luc | LXR ag | hcDAF12 conf | others
COc1cc(OC)cc(C(=O)NCC(=O)OCc2nc3ccccc3s2)c1 | 4.8* | 3 | 11* | 14* | 1.8* | 13* | 7.4* | 1 | 11* | hgDAF12 ag=13*;LXR ag 2=0
O=C(CCCCCN1C(=O)C2C3C=CC(C3)C2C1=O)N1CCN(c2ncccn2)CC1 (stereo unspecified) | 0 | -5 | -2 | -2 | -1 | nt | nt | nt | nt
Cc1cc(C(=O)COC(=O)c2ccc(Cl)c(S(N)(=O)=O)c2)c(C)n1C1CC1 | 8.0* | 3 | 2 | 14* | 0 | 8.3* | 5.4* | nt | nt | hgDAF12 ag=15*;LXR ag 2=0
CSC(=Cc1ccc(C(=O)c2ccc(C)cc2)n1C)S(C)=O (stereo unspecified) | -1 | -6 | -1 | 0 | 0 | nt | nt | nt | nt
O=C(O)c1ccc(N/N=C/c2cccc(F)c2)cc1 | 6.3* | 7 | 7.1* | 21* | 1.2* | 15* | 8.3* | 1 | 10.0*
CCOC(=O)c1c(C)oc2c1c(CN1CCN(CCO)CC1)c(O)c1ccccc12 | 4.8* | -1 | 7.1* | 10 | 1.1* | 4.2* | 3.7* | 0 | 6.8*
O=c1cc(N2CCN(c3cccc(C(F)(F)F)c3)CC2)[nH]c(=O)n1C1CCCCC1 | nt | nt | -2 | -1 | -1 | nt | nt | nt | nt
